Source: PubChem BioAssay
KB-V1 cytotox: KB-V1 MDR subline cytotoxicity | KB-V1 MDR cells viability, CellTiter-Glo, 72 h | AID 1347076 | Potency, µM (top dose mostly 46.1 µM), actives largely listed as cytotoxic | 3.4% of 400,000 active; also: % is scaled to controls: 0 for no effect and ±100 for the full control effect; nearly all actives have a fitted effect of over 60% in size
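Drug-selected KB-V1 cells, grown in DMEM lacking phenol red with 10% FBS, receive compound titrations; after three days at 37 degrees C, surviving cell ATP is quantified by CellTiter-Glo luminescence and responses normalized and curve-fitted.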
KB-3-1 cytotox: KB-3-1 parental cell cytotoxicity | KB-3-1 viability, CellTiter-Glo ATP luminescence, 72 h | Potency, µM (series often up to 46.1 µM), hits mostly cytotoxic | 1.4% of 400,000 active; also: % is scaled to controls: 0 for no effect and ±100 for the full control effect; nearly all actives have a fitted effect of over 60% in size
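Using CellTiter-Glo luminescence, growth of non-resistant KB-3-1 adenocarcinoma cells is assessed 72 h after pin-tool compound addition at 37 °C. Normalized responses across the concentration series yield fitted curves.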
MCF10A rerep: induces DNA re-replication in MCF 10a normal breast cells. MCF 10A DNA re-replication, Hoechst nuclear intensity, 48 h. Potency, µM (top dose mostly 46.1 µM), for the others: top-dose activity, positive = re-replication, hits mostly activators. 2.9% of 350,000 active. AID 624296; also: % of control where 0% means no effect; nearly all actives have a fitted effect of over 50% in size
PINK1 modulator: modulators of PINK1 expression. PINK1 immunofluorescence, high-content cytometry, 24 h. Potency, µM (series often up to 76.6 µM), for inactives: at the highest dose activation (PINK1 increase), hits mostly activators. 0.2% of 410,000 active; active = well fitted activation curve with a large enough effect; inconclusive = small, poorly fitted or top-dose-only effect; cell line not stated here; also: % of control where 0% means no effect; nearly all actives have a fitted effect of over 65% in size
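PINK1 protein level read as immunofluorescence by microplate cytometer in a fixed, stained stable cell line after 24 h exposure to five compound concentrations, with CCCP as control.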
12-LOX inh: inhibitors of human 12S-lipoxygenase ALOX12. P18054. purified 12hLO, xylenol orange hydroperoxide absorbance. Potency, µM (top dose mostly 108 µM), without a hit: at the top dose activity change, negative = inhibition, most hits filed as inhibitors. 1.1% of 580,000 active. AID 1671190; also: % is scaled to controls: 0 for no effect and ±100 for the full control effect
Target sequence (P18054 whole entry, looked up): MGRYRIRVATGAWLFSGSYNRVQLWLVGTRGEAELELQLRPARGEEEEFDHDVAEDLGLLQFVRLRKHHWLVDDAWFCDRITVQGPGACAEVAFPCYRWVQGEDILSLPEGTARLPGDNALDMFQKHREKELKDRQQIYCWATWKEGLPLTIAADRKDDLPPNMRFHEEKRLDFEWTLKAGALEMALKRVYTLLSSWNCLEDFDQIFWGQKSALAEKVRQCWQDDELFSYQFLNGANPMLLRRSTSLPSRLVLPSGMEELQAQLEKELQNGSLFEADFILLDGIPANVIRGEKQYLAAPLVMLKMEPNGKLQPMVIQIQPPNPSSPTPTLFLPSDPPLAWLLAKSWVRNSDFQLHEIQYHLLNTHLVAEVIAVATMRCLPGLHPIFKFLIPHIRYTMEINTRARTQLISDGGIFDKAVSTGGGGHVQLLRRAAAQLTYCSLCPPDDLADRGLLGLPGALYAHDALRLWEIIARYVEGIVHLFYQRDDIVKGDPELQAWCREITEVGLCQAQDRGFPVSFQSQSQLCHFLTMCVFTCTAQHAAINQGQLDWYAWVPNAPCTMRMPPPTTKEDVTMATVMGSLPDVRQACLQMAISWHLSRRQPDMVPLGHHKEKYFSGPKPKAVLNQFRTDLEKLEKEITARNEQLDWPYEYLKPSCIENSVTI
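Purified human 12hLO (150 nM final) in 25 mM Hepes, 0.01% Triton X-100, pH 7.0 was preincubated 15 min at room temperature with compound. Then 40 uM arachidonic acid was added, 30 min. Hydroperoxide was read by Fe-XO absorbance ratio 573/405 nm.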
SW480 rereplic: induces DNA re-replication in SW480 colon adenocarcinoma cells | SW480 DNA re-replication, Hoechst DNA content imaging, 48 h | Potency, µM (series often up to 46.1 µM), for inactives: top-dose re-replication activation, hits mostly activators | 1.8% of 340,000 active | AID 624297; also: % of control where 0% means no effect; nearly all actives have a fitted effect of over 55% in size
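Hoechst fluorescence of nuclei (405 nm excitation, 500-530 nm emission) measured by plate-scanning imager after 48 hr compound exposure at 37 C; re-replication scored as increased number of nuclei with elevated intensity.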
* hit, by the source's call; i = inactive; u = inconclusive; x = no result shown; [ ] = remark or other dose. Sampled rows, rich in hits. Any-hit rate of the full collection: about 5.8%. Unless noted, calls follow the shape of the dose curve; as a rule, active = well fitted curve in the direction sought with a large enough effect; inconclusive = small, poorly fitted or top-dose-only effect, or another doubt; inactive = no such curve, though single readings can be large; an effect the other way counts as inactive or inconclusive. Potency is read from the fitted curve at half-maximal effect.

SMILES	KB-V1 cytotox	KB-3-1 cytotox	MCF10A rerep	PINK1 modulator	12-LOX inh	SW480 rereplic
Brc1cccc(/C=N/Nc2cccc3cccnc23)c1	x	x	x	x	-17%	x
O=C(CCS(=O)(=O)c1ccc(Cl)cc1)Nc1nnc(-c2cccs2)o1	i	i	u	0%	-10%	1.6µM*
C[C@@H](NCc1cccc(Cl)c1)c1onc(-c2ccc(F)cc2)c1C(=O)O	x	x	x	x	28µM*	x
CCNc1nc2c(s1)C(c1cccnc1)CC(=O)N2 (centres undefined)	x	x	x	x	-10%	x
CCOc1ccc2nc(NCCNC(=O)Nc3cccc(C)c3)c(C#N)cc2c1	u	u	u	-2%	-22%	9.2µM*
CSc1ccc(C(=O)C2CCCN(S(=O)(=O)N(C)C)C2)cc1 (centres undefined)	21µM*	u	-2%	-1%	5%	-2%
O=C(Cn1c(=O)n(Cc2ccc(F)cc2)c(=O)c2sccc21)NCc1ccco1	x	x	x	x	97%	x
COc1cc2c(cc1OC)CN(C(=O)c1cccc(S(=O)(=O)N3CCc4ccccc43)c1)CC2	21µM*	i	u	-1%	4%	25%
COc1ccc(N2C(=O)CC2(/C=C/c2ccccc2OC)C(=O)NC2CCCC2)cc1 (centres undefined)	3.7µM*	u	-2%	1%	u	1%
CC(C)C[C@H](NC(=O)[C@H](Cc1ccccc1)NC(=O)c1cnccn1)B(O)O	x	x	x	x	3%[57.4 µM]	x
CCN(CC(=O)NC)S(=O)(=O)N1CCC(C)CC1	x	x	x	x	38%	x
CCN(CC(=O)Nc1cccc(S(=O)(=O)N(C)c2ccccc2)c1)Cc1cccs1	4.6µM*	u	17%	2%	432%	-3%
O=C(CSc1ncc(-c2ccc(F)cc2)o1)Nc1ccc(F)c(F)c1	x	x	x	x	-55%	x
OC(CNCCC1C=Nc2ccccc21)Cn1c2ccc(Cl)cc2c2cc(Cl)ccc21 (centres undefined)	u	u	5.2µM*	-6%	u	u
COc1cccc(CNC(=O)c2cccc3ccccc23)c1	x	x	x	x	9%	x
C=CCOC(=O)C1=C(C)NC(SCC(N)=O)=C(C#N)C1c1ccc(C)cc1 (centres undefined)	i	i	1%	1%	477%	-12%
CCOC(=O)c1sc(Nc2nc3ccc(OC)cc3s2)cc1C	i	i	18µM*	u	-9%	u
O=C(CP(=O)(c1ccccc1)c1ccccc1)N/N=C/c1cc(Br)cc(Br)c1O	u	i	5.8µM*	u	-2%	u
S=C(NCc1ccco1)Nc1cc(-c2ccccc2)[nH]n1	i	u	0%	-1%	5µM*	u
O=C(CSc1nnc(-c2ccc(Cl)cc2)n1CC1CCCO1)Nc1ccc2c(c1)OCCO2 (centres undefined)	x	x	x	x	-22%	x
COc1ccc(-c2ccnc(-c3ccc(O)cc3)n2)cc1	7.3µM*	5.8µM*	2.1µM*	0%	-18%	8.2µM*
COc1ccc(-c2cc(C(F)(F)F)nc(S(=O)(=O)CCCC(=O)Nc3cccc(O)c3)n2)cc1OC	i	i	6.5µM*	-2%	-11%	u
O=C(O)C(=Cc1ccccc1Cl)c1ccccc1	i	i	x	0%	x	x
Cc1ccc(-c2nccc(N3CCC(O)C3)n2)c(C)c1 (centres undefined)	x	x	x	x	35µM*	x
Cc1cc(NC(=O)CSc2ccc3c(c2)OCCO3)no1	i	i	-2%	-3%	u	-13%
CCN1/C(=C/c2ccc3cc(C)cc(C)c3[n+]2CC)Sc2cc(C)ccc21	i	i	5.8µM*	0%	40µM*	0%
Cc1c(C(=O)NCc2ccco2)sc2nc(-c3ccccc3)cn12	i	16µM*	u	3%	-4%	u
